Measurements as given in PubChem BioAssay.
A number with no mark means an inactive call.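 Rule for the calls: active = inhibition at or above 50% relative to wild type and mutant plate controls; inactive = inhibition below 50%.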

Assay: loss of swimming-algae plug formation – whole organism, Chlamydomonas reinhardtii, WT vs cilia-less mutant, absorbance, 96-well, primary screen (AID 463189);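 note: 0% = wild type cc124 cells in DMSO and 100% = ciliumless bld1 mutant cells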
Conditions: Chlamydomonas reinhardtii gravitaxis, OD600 absorbance, 2 days; at 10 µM; active compounds read high

Structure (SMILES)	inhibition [%]
CC1=C(C(=O)O)N2C(=O)[C@@H](NC(=O)C(N)c3ccccc3)[C@H]2SC1 (stereo not given in full)	-0.964
O=Nc1ccc2oc(=O)ccc2c1	-9.21
NS(=O)(=O)c1cccc2c1c([N+](=O)[O-])cc1nc(O)c(O)nc12	0.793
Cn1c(=O)[nH]c2ncn(C)c2c1=O	-7.51
COc1c2c(nc3ccccc13)OC(C(C)(O)CO)C2 (stereo not given)	6.88
CC1CCN(CC[C@H]2CCCN2S(=O)(=O)c2cccc(O)c2)CC1	-12.1
COc1cc2c(CCNC(C)=O)c[nH]c2cc1Cl	4.11
COc1cccc(-c2cc(=O)c3ccccc3o2)c1N	0.351
CCSC(N)=Nc1ccc(C(F)(F)F)cc1	3.43
O=c1ccc2ccc(O)c(O)c2o1	-4.31
O=S(=O)(O)C1CCNCC1	1.98
NCCCCNCCCN	-15.4
CNCCNS(=O)(=O)c1cccc2cnccc12	5.09
CCCCCCCCCCCCCCC[C@H](O)[C@H](N)CO	38.7
C[C@@H](CN1CCC(Cc2ccccc2)CC1)[C@@H](O)c1ccc(O)cc1	10.4
CNc1ncnc2c1ncn2[C@H]1C[C@H](OP(=O)(O)O)[C@@H](COP(=O)(O)O)O1	1.24
O=C1NC(c2cccc([N+](=O)[O-])c2)=CCN1c1ccccc1O	-0.979
CN[C@H](CC(=O)O)C(=O)O	6.26
Oc1cc2c(cc1O)C(c1ccccc1)CNCC2 (stereo not given)	-4.78
NC(=Nc1ccccc1)NC(=O)c1nc(Cl)c(N)nc1N	-0.27

Structure (SMILES)	inhibition [%]
Cn1ccc2cc3c(cc21)CCN3C(=O)Nc1cccnc1	9.75
O=C1CCC(N2C(=O)c3ccccc3C2=O)C(=O)N1 (stereo not given)	10.8
CC[C@H](NC(=O)c1c(C)c(-c2ccccc2)nc2ccccc12)c1ccccc1	9.84
OC(CN1CCC(Cc2ccc(F)cc2)CC1)c1ccc(Cl)cc1 (stereo not given)	-0.098
C[N+](C)(C)CCC(=O)c1cccc2ccccc12	7.13
c1ccc([C@H]2CN3CCSC3=N2)cc1	-1.39
COc1cc(/C=C(\C#N)C(=O)c2ccc(O)c(O)c2)cc(I)c1O	7.26
COc1ccc(CCCOc2cc(CCn3ccnc3)ccc2OC)cc1	1.24
CN1CCCC1CCOC(C)(c1ccccc1)c1ccc(Cl)cc1 (stereo not given)	11.5
CNC[C@H](O)c1ccc(O)c(O)c1	1.9
O=c1c(-c2ccc(O)cc2)coc2cc(O)ccc12	-7.57
CC(C)(CO)Cc1cc(C(C)(C)C)c(O)c(C(C)(C)C)c1	-2.65
CC(C)NCC(O)COc1cccc2ccccc12 (stereo not given)	6.9
O=C(c1cc(O)c(O)c([N+](=O)[O-])c1)c1ccccc1F	-0.57
O=C(O)CP(=O)(O)O	7.76
O=C(O)/C(=C/c1c(C(=O)O)[nH]c2cc(Cl)cc(Cl)c12)c1ccccc1	-3.38
COc1cc([C@@H]2c3cc4c(cc3[C@H](O)C3COC(=O)[C@@H]32)OCO4)cc(OC)c1OC (stereo not given in full)	0.089
C[C@](N)(Cc1ccc(O)c(O)c1)C(=O)O	5.26
O=c1[nH]c2cc(Cl)ccc2c(O)c1-c1ccc(Oc2ccccc2)cc1	5.4
Cc1cc(C)c(NC(=O)C[C@H](CC(=O)O)c2cccc3ccccc23)c(C(=O)N2CCC3(CCCC3)CC2)c1	13.6
